Results from the supplement of paper PMC6124720.
Where a name gives a salt, the structure may show the parent alone.

What follows are molecules tested on Pseudogymnoascus destructans 20631-21 (assay: growth activity index (DuctApe, 0 = no growth, 9 = maximal growth) (index 0-9); higher = more fungal growth (less inhibition), active = 0 or less; extreme values may be limits of the assay). Conditions: concentration level (1-4, increasing; Biolog proprietary): 1; temperature: 13 °C; YPD.
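Note: biolog Phenotype Microarray plates PM21–25, OD595 followed daily over 11 days, growth curves converted to index, mean of two independent experiments.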

Compound | growth activity index
C[C@H]1c2cccc(O)c2C(=O)C2=C(O)[C@]3(O)C(=O)C(C(N)=O)=C(O)[C@@H](N(C)C)[C@@H]3[C@@H](O)[C@@H]21 [Doxycycline] (Biolog plate: PM23) | 4.67 (inactive)
CO/N=C(\C(=O)N[C@@H]1C(=O)N2C(C(=O)O)=C(CSc3nc(=O)c(O)nn3C)CS[C@H]12)c1csc(N)n1 [Ceftriaxone] (Biolog plate: PM22) | 2 (inactive)
On1ccccc1=S [1-Hydroxypyridine-2-thione (pyrithione)] (Biolog plate: PM21) | 5.25 (inactive)
NCCSCC(N)C(=O)O (stereo unspecified) [Thialysine] (Biolog plate: PM24) | 4 (inactive)
C=C(CC[C@]12O[C@H](C(=O)O)[C@@](O)(C(=O)O)[C@](C(=O)O)(O1)[C@H](OC(=O)/C=C/[C@@H](C)C[C@@H](C)CC)[C@H]2O)[C@@H](OC(C)=O)[C@H](C)Cc1ccccc1 [Zaragozic acid A] (Biolog plate: PM24) | 5.67 (inactive)
NCC(=O)NO [Glycine hydroxamate] (Biolog plate: PM22) | 5 (inactive)
N=C(N)N [Guanidine hydrochloride] (Biolog plate: PM21) | 5.25 (inactive)
O=S(=O)([O-])[O-].[Cu+2] [Copper (II) sulfate] (Biolog plate: PM21) | 6 (inactive)
[Cl-].[Cl-].[Zn+2] [Zinc chloride] (Biolog plate: PM21) | 5.75 (inactive)
[I-].[K+] [Potassium iodide] (Biolog plate: PM22) | 0 (active)
Cc1cc(N)c2ccccc2[n+]1CCCCCCCCCC[n+]1c(C)cc(N)c2ccccc21 [Dequalinium chloride] (Biolog plate: PM23) | 4 (inactive)
N=C(N)c1ccccc1 [Benzamidine] (Biolog plate: PM22) | 4 (inactive)
O=NO [Sodium Nitrite] (Biolog plate: PM23) | 4.33 (inactive)
NC[C@@H]1O[C@H](O[C@H]2[C@@H](O)[C@H](O[C@@H]3[C@@H](O)[C@H](N)C[C@H](N)[C@H]3O[C@H]3O[C@H](CN)[C@@H](O)[C@H](O)[C@H]3N)O[C@@H]2CO)[C@H](N)[C@@H](O)[C@@H]1O [Neomycin] (Biolog plate: PM21) | 5.25 (inactive)
O=C(O)CCC(=O)O [Succinic acid] (Biolog plate: PM25) | 3.33 (inactive)
NC(N)=NCCC[C@H](N)C(=O)NO [L-Arginine hydroxamate] (Biolog plate: PM22) | 5.67 (inactive)
O=C(O)CN(CCOCCOCCN(CC(=O)O)CC(=O)O)CC(=O)O (Biolog plate: PM24) | 4.33 (inactive)
NC[C@H]1O[C@H](O[C@H]2[C@H](O)[C@@H](O[C@H]3O[C@H](CO)[C@@H](O)[C@H](N)[C@H]3O)[C@H](N)C[C@@H]2N)[C@H](O)[C@@H](O)[C@@H]1O [Kanamycin] (Biolog plate: PM25) | 5 (inactive)
[Cl][Pd][Cl] [Palladium(II) Chloride] (Biolog plate: PM25) | 4.33 (inactive)
CSc1ccc2c(c1)N(CCC1CCCCN1C)c1ccccc1S2 (stereo unspecified) [Thioridazine] (Biolog plate: PM24) | 3.33 (inactive)
C[C@@H]1[C@H](O)[C@@H](C)/C=C/C=C/C=C/C=C/C=C/C=C/C=C/[C@H](O[C@@H]2O[C@H](C)[C@@H](O)[C@H](N)[C@@H]2O)C[C@@H]2O[C@](O)(C[C@@H](O)C[C@@H](O)[C@H](O)CC[C@@H](O)C[C@@H](O)CC(=O)O[C@H]1C)C[C@H](O)[C@H]2C(=O)O [Amphotericin B] (Biolog plate: PM24) | 0 (active)
NC(N)=S [Thiourea] (Biolog plate: PM21) | 2 (inactive)
[Cl][Co][Cl] [Cobalt (II) chloride] (Biolog plate: PM23) | 3.33 (inactive)
c1ccc(-c2nn(-c3ccccc3)[n+](-c3cccc4ccccc34)n2)cc1 [Tetrazolium violet] (Biolog plate: PM25) | 4.33 (inactive)
O=c1cn[nH]c(=O)[nH]1 [6-Azauracil] (Biolog plate: PM24) | 4.67 (inactive)
Nc1[nH]c(=O)ncc1F [5-Fluorocytosine] (Biolog plate: PM25) | 5 (inactive)
